These results are taken from PubChem BioAssay AID488969 (Vanderbilt High Throughput Screening Facility, 2010).

Whole data set: some 110,000 compounds, median “z-score” near -0.1, cut for the highest 2% near 2. What follows is part of a selection rich in the highest values, with near analogues and random picks from the rest. Active and inactive are the calls of the source.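 The calls were made as follows: active = z-score in the third read window above 3 or below -3; inactive = the rest.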

The experiment deals with Metabotropic glutamate receptor 8 (Rattus norvegicus) (UniProt P70579). The experiment is described as follows: rat mGluR8 modulators via GIRK flux, primary screen, cell-based, thallium flux, HTS (AID 488969). Conditions: HEK293 rat mGluR8, GIRK (G protein-gated inwardly rectifying potassium channel) thallium flux, FluoZin2; at 10 µM; stronger effect = higher value; submaximal glutamate (EC20) added with thallium.
Metabotropic glutamate receptor 8 (Rattus norvegicus), sequence (P70579 whole entry, looked up): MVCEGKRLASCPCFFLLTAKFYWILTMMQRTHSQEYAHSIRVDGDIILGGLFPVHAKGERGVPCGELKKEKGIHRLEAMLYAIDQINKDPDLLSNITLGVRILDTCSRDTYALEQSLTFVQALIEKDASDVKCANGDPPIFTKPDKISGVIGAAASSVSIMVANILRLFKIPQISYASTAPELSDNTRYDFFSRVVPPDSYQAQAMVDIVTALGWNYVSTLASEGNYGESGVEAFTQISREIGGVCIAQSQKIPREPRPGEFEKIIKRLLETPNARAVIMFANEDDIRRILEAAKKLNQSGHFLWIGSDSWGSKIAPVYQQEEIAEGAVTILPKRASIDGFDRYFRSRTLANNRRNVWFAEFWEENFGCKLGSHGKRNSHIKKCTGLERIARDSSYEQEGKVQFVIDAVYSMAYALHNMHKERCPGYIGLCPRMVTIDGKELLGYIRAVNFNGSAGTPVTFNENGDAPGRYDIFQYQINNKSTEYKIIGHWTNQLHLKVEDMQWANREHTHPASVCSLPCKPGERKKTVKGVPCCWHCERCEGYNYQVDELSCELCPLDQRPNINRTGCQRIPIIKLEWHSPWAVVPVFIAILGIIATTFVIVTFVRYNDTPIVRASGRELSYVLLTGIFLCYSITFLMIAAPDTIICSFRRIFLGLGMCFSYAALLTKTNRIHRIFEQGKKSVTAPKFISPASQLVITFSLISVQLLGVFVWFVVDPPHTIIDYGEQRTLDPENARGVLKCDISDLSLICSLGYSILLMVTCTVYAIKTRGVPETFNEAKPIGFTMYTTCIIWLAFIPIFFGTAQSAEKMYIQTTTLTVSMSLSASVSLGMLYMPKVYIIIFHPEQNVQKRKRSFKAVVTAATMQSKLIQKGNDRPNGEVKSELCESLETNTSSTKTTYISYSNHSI
As for `CCOC(=O)c1cc(NC(=O)N(C(C)C)C(C)C)c(C)nc1C`, the z-score is 0.0304.

`COc1ccc(/C=N/NC(=S)Nc2ccccc2)cc1COc1ccc(F)cc1F` came in with a z-score of -0.047.

In the case of `O=C(/C=C(\O)c1ccc(Cl)cc1)C(=O)NNC(=O)C(O)(c1ccccc1)c1ccccc1`, the z-score was -0.125.

As for `COC(=O)NC(=S)Nc1ccc(Oc2ccc(Cl)cc2)c(Cl)c1`, the z-score is 1.29.

For the compound `COc1ccc(CN2CCNC(=O)C2CC(=O)O)cc1OC` (stereo unspecified), the z-score was 3.61 (active).

Compound `COc1ccc(OC)c(S(=O)(=O)NCc2csc(-c3ccccc3)n2)c1` yielded a z-score of -0.245.

`CC(C)C(C)(C#N)NC(=O)CSc1nnc(-c2ccccc2)o1` (stereo unspecified) displayed a z-score of -0.849.

Turning to `O=C(NNC(=O)c1ccccc1-n1cccc1)c1ccc(Cl)cc1Cl`, the z-score was 0.632.

`CC1(C(=O)N2CC3(CC(c4ccccc4)=NO3)C[C@H]2C(=O)NCC(N)=O)CC1` (stereo partly specified) showed a z-score of -0.0396.

As to `COc1cccc2cc(C(=O)n3ccc(C)n3)c(=O)oc12`, the z-score was -1.33.

In the case of `Cc1[nH]c2ccccc2c1C(=O)CN1C(=O)NC2(CC(C)CC(C)(C)C2)C1=O` (stereo unspecified), the z-score was -0.266.

The compound `NC(=S)N/N=C/c1ccc(-c2ccc(Cl)c(Cl)c2)o1` displayed a z-score of 0.653.

In turn, `CCCCCCCCSc1n[nH]c(N)n1` displayed a z-score of 0.0327.

With `CN=C1SC(CC(=O)Nc2sc(C)c(C)c2C(=O)OC)C(=O)N1C` (stereo unspecified), the z-score was found to be -0.51.

For the compound `COc1cc(/C=C2\SC(=S)NC2=O)ccc1OS(=O)(=O)c1ccccc1`, the z-score is 15.1 (active).

`COc1ccc(-c2csc(NC(=O)c3nc(-c4ccccc4)oc3C)n2)cc1`: the z-score was 0.528.

With `Cc1ccc(NC(=O)c2nccnc2C(=O)O)cc1C`, the z-score is -0.208.

As for `CCOC(=O)c1oc2ccc(S(=O)(=O)n3nc(-c4ccc(Cl)cc4)cc3N)cc2c1C`, the z-score was -0.324.

For the compound `O=C(CCN1C(=O)c2ccccc2C1=O)Nc1ccc(-c2nc3ccccc3o2)cc1`, the z-score worked out at -0.0516.

In turn, `CC1CC1C(=O)OCC(=O)NC(=O)NCc1ccco1` (stereo unspecified) registered a z-score of -0.131.

Regarding `CCC(C)n1c(SCC(=O)NC(=O)Nc2ccc3c(c2)OCCO3)nc2ccccc2c1=O` (stereo unspecified), the z-score was 4.47 (active).

For `CN(C)C(=O)CSc1cccc2cccnc12`, the z-score is 7 (active).

Compound `Cc1ccccc1C(=O)NC(=S)NCC(=O)c1ccccc1` came in with a z-score of -0.0957.

Regarding `CCn1c(=S)[nH]c2cc(C(=O)OC)ccc2c1=O`, the z-score was 7.77 (active).

The compound `COc1cccc(Nc2ncnc3ccccc23)c1` had a z-score of -0.25.

The compound `CCN(CC)CCNC(=O)CS(=O)Cc1nc(-c2ccc(Cl)cc2)oc1C` (stereo unspecified) yielded a z-score of 2.41.

In turn, `O=C(N/N=C/c1ccc[nH]1)c1cccc([N+](=O)[O-])c1` had a z-score of -0.104.

Regarding `CCNC(=S)N/N=C/c1c(Cl)cccc1Cl`, the z-score is 5.15 (active).

Compound `O=C1/C(=C/c2ccc(F)cc2)SC(=S)N1Nc1ncc(C(F)(F)F)cc1Cl` displayed a z-score of 0.426.

`Cc1ccc2cc(CN(CCN3CCCC3)C(=O)Nc3ccc(F)cc3)c(=O)[nH]c2c1C` registered a z-score of 2.05.

As to `O=C(CCS(=O)(=O)c1ccc(Cl)cc1)NCCN1C(=O)S/C(=C\c2ccccc2F)C1=O`, the z-score is -0.162.

Compound `O=C(O)CSc1nnnn1-c1ccc2c(c1)OCCO2` returned a z-score of -0.0806.

Compound `CCCOc1ccc(N2C(=O)CC(N(CCc3ccc(OC)cc3)C(=O)c3cccc(F)c3)C2=O)cc1` (stereo unspecified) registered a z-score of -0.214.

Turning to `CCOC(=O)Nc1sc2c(c1C(=O)OCC)CCC2`, the z-score was 0.418.

With `Cc1c(N(C)C)nc2ccccc2c1N`, the z-score was found to be 2.03.

`CCOC(=O)Cc1csc(NC(=O)c2ccc(Cl)nc2)n1` came in with a z-score of 0.0254.

Compound `CCn1c(-c2cccc(Br)c2)n[nH]c1=S` displayed a z-score of 2.35.

`CCc1cc2c(N[C@@H](Cc3c[nH]c4ccccc34)C(=O)O)ncnc2s1`: the z-score came to -0.16.

Consider `COCC(=O)Nc1nc2ccc(C)cc2s1`, for which the z-score was 0.0888.

The compound `CCN(/C=N/c1sc2c(c1C#N)CCCCC2)CC` displayed a z-score of -0.292.

Take `CCCN(CC1CC1)C(=O)COC(=O)c1[nH]c(C)c(C(=O)OCC)c1C`: the z-score was -0.372.

In turn, `COc1cccc2[nH]c3c(N4CCC(C(N)=O)CC4)ncnc3c12` gave a z-score of 0.0357.

Take `CC(C)c1cc(C(F)(F)F)n2nc(C(=O)Nc3ccc4c(c3)OCO4)cc2n1`: the z-score is 4.57 (active).

Regarding `Cc1cc(C)n(C(=O)CNC(=O)C(c2ccccc2)c2ccccc2)n1`, the z-score is -0.473.

On to `CCC(=O)Nc1nnc(C)s1`, for which the z-score was 0.946.

Regarding `CCOC(=O)c1cncc(C(=O)O)c1`, the z-score is 1.8.

The compound `CCOc1nc(Nc2ccc(OC)cc2)nc(OCC)n1` registered a z-score of -1.62.

Turning to `CC1CC(C)(C)CC2(C1)NC(=O)N(CC(=O)NCC(c1ccco1)N1CCCCC1)C2=O` (stereo unspecified), the z-score worked out at 0.771.

`COc1ccc(C2/C(=C(/O)c3ccccc3)C(=O)C(=O)N2CCO)cc1` (stereo unspecified) displayed a z-score of -0.0153.

For `O=C(NCCC1=CCCCC1)C1CCCN(S(=O)(=O)c2cccnc2)C1` (stereo unspecified), the z-score was 0.742.

With `CCOC(=O)c1ccccc1NC(=O)c1cccc(F)c1`, the z-score was 0.0409.

In turn, `CC(C)OCCCNC(=O)C(C)Oc1ccccc1` (stereo unspecified) displayed a z-score of -0.305.

Compound `Cc1nnc(SCC(=O)N2c3ccccc3C(C)(c3ccccc3)CC2(C)C)s1` (stereo unspecified) had a z-score of 0.611.

With `Cc1ccc(S(=O)(=O)Nc2ccc3c(c2)CCC3)cc1`, the z-score is -0.101.

Consider `CC1(C)CC(=O)c2c(noc2-c2ccccc2)C1`, for which the z-score was 3.63 (active).

Regarding `CCOC(=O)c1c(CNCCN(CC)CC)n(C)c2cc(Br)c(OC)cc12`, the z-score was 3.02 (active).

For the compound `Cn1c(=O)oc2cc(S(=O)(=O)N3CCCC(C(=O)N4CC=C(c5ccccc5)CC4)C3)ccc21` (stereo unspecified), the z-score was found to be 1.18.

In the case of `CCC(=O)Nc1ccc2c(c1)ncn2-c1ccc(OC)cc1`, the z-score was determined as 2.82.

For `CC(=O)Nc1ccc(Oc2cnccn2)cc1`, the z-score turned out to be -0.0949.

In turn, `CCOC(=O)c1cnc2c(C)cc(C)cc2c1Nc1ccc(S(=O)(=O)Nc2ncccn2)cc1` registered a z-score of -0.378.

Compound `O=C(Nc1ccc2oc(=O)ccc2c1)c1cc2ccccc2o1` showed a z-score of -1.25.

For `CCOC(=O)c1ccc(NC(=O)CCNC(=O)c2ccc([N+](=O)[O-])cc2)cc1`, the z-score was -0.327.

As for `CC(=O)Nc1ccc(S(=O)(=O)Nc2nc3ccccc3nc2Nc2ccc(S(N)(=O)=O)cc2)cc1`, the z-score is -0.462.

As to `CN(C)CCNC(=O)Nc1ccc(Cl)c(Cl)c1`, the z-score is 0.092.

Consider `Cc1csc(=NC(=O)c2ccccc2)n1Cc1ccco1`, for which the z-score is -0.784.

`COc1ccc(-n2c(C)cc(C(=O)CN3C(=O)c4ccccc4C3=O)c2C)cc1` returned a z-score of 0.595.
